# From PubChem BioAssay AID1529 (NMMLSC, 2009)
# The whole screen tested about 290,000 compounds, of which about 4,200 (1.4%) were called active. The sample holds actives, similar compounds and a random draw of the others, so the mix is not that of the screen. Unmarked numbers belong to inactive results.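 How the source made its calls: active means binding response more than 3 SD above or below the average of its plate-row segment, actives on both sides; inconclusive means wells at one plate position flagged as instrument error; inactive means the rest.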
# Target: Mitogen-activated protein kinase kinase kinase 3 (Homo sapiens) (UniProt Q99759)
# Assay: compounds raising or lowering MEK5 association with MEKK3 PB1 – biochemical, wildtype MEKK3, multiplex bead flow cytometry, Alexa488-MEK5, primary screen (AID 1529);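 further: Alexa488 bead fluorescence after subtracting the streptavidin-only scavenger bead signal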
# Conditions: bead-based flow cytometry, Alexa488-MEK5 binding to MEKK3; at 10 µM; actives lie on both sides; 0 = blocked by unlabeled MEK5, 100 = vehicle
# Chain of Mitogen-activated protein kinase kinase kinase 3 (Homo sapiens) (Q99759 whole entry, looked up): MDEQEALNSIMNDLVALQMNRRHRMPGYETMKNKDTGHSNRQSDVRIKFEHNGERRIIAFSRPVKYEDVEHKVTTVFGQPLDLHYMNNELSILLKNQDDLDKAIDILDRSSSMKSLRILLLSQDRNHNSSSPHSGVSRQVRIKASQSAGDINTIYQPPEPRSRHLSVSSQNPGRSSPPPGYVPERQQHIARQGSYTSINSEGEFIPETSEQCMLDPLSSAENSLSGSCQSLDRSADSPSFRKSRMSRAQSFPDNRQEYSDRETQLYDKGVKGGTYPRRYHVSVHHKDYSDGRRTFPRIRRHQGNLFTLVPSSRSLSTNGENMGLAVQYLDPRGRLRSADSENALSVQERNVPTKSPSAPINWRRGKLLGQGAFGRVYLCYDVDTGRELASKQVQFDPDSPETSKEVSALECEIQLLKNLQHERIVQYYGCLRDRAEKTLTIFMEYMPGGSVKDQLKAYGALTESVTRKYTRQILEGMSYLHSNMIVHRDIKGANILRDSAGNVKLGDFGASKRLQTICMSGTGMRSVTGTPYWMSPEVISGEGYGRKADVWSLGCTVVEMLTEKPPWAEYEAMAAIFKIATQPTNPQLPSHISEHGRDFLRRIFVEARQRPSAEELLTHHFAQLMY
row,SMILES,binding response (% of control)
1,CC(c1cccnc1)N(CCN(C)C)C(=O)Nc1ccc(Cl)c(Cl)c1 (stereo not drawn),96%
2,Cc1[nH]c(=O)c(C(=O)/C=C/c2ccccc2)c2c1CCCC2,107%
3,O=C(CCCCCn1c(=S)[nH]c2ccsc2c1=O)NC1CCCCC1,102%
4,COC(=O)c1ccc(N2CCOCC2)c(NC(=O)c2ccc(Br)o2)c1,101%
5,COc1cccc(/C(C)=N/Nc2ncc(Cl)cc2Cl)c1,135% (active)
6,COc1ccccc1CN1CCCC(N2CCN(c3ccc(F)cc3)CC2)C1 (stereo not drawn),104%
7,COc1ccc(/C=N/Nc2nc(-c3ccc(C)cc3)c(C#N)c(=O)[nH]2)cc1,104%
8,Cc1ccc(C(=O)N2CCN(C(=O)N3CCOCC3)CC2)cc1,107%
9,C=CCN(CC=C)S(=O)(=O)c1ccc(C(=O)Nc2nc3c(s2)CCc2ccccc2-3)cc1,100%
10,O=C(OCc1ccc([N+](=O)[O-])cc1)C1CC(=O)N(Cc2ccccc2Cl)C1 (stereo not drawn),100%
11,COc1cc(NC(=O)c2cccnc2SC)cc(OC)c1,110%
12,CCOc1ccc(N(CC(=O)Nc2ccccc2F)S(=O)(=O)c2c(C)[nH]c(=O)[nH]c2=O)cc1,101%
13,C=C(C)C1CC=C(C)/C(=N\NC(=O)CNc2ccccc2OC)C1 (stereo not drawn),128% (active)
14,Cn1c(=O)c2c(nc(NCCc3ccccc3)n2Cc2ccccc2)n(C)c1=O,96%
15,CCCCCc1c(C)nc(N2CCN(Cc3ccc4c(c3)OCO4)CC2)[nH]c1=O,98%
16,O=C(CCc1nnc2ccc(NCCCN3CCCC3=O)nn12)NCc1ccccc1Cl,101%
17,O=C(NC(Cc1c[nH]c2ccccc12)C(=O)O)/C(=C/c1ccco1)NC(=O)c1ccccc1 (stereo not drawn),101%
18,COc1ccc(Cl)cc1NC(=O)C(C)N1CCc2ccccc21 (stereo not drawn),100%
19,Cc1ccc(NC(=O)COc2ccc(/C=C3/NC(=O)NC3=O)cc2)cc1,99%
20,CC1CN(C(=S)Nc2cccc(F)c2)CC(C)O1 (stereo not drawn),105%
21,COc1ccc(CCNc2nc3ccc(C)cc3n3cnnc23)cc1OC,102%
22,CC1CCN(C2=NC(=O)/C(=C/c3ccc(O)cc3)S2)CC1,100%
23,C/C(=N\NC(=O)CNc1cccc2ccccc12)c1ccc(Br)s1,103%
24,CCN1/C(=C\c2ccc3ccccc3[n+]2CC)Sc2cc(C)ccc21,70% [inhibitor] (active)

row,SMILES,binding response (% of control)
1,NS(=O)(=O)c1ccc2nc(NC(=O)C3=COCCO3)sc2c1,100%
2,Cc1cc(C(=O)OCC(=O)N2c3ccccc3NC(=O)C2(C)C)c(C)n1-c1ccccc1,130% (active)
3,Cc1ccnc(NS(=O)(=O)c2ccc(NC(=O)c3oc4ccccc4c3C)cc2)n1,102%
4,Cc1csc(NC(=O)CSc2ccc(-c3ccc(F)cc3)nn2)n1,100%
5,Cc1cnc(NC(=O)Cn2cnc3c2c(=O)n(C)c(=O)n3C)s1,136% (active)
6,CCCc1cc(=S)n2c([nH]c3ccccc32)c1C#N,1% [inhibitor] (active)
7,O=C(COc1ccccc1Cl)Nc1ccc(C(=O)c2ccc(C(=O)O)cc2)cc1,104%
8,COC(=O)C1(CCSC)NC(c2ccc(OC)cc2OC)C2C(=O)N(c3cccc(C(C)=O)c3)C(=O)C21 (stereo not drawn),101%
9,COc1ccccc1N1CCN(c2nc(C)cc(=O)[nH]2)CC1,104%
10,O=c1c2ccccc2ncn1CCCCOc1ccccc1F,103%
11,O=C(Nc1cccc(-c2nc3ccccc3[nH]2)c1)c1ccc(C(=O)Nc2cccc(-c3nc4ccccc4[nH]3)c2)cc1,63% [inhibitor] (active)
12,COc1ccc(-c2csc(Nc3ccc(O)cc3)n2)cc1,95%
13,CC(=O)Nc1ccc(NC(=O)COc2ccccc2C(=O)Nc2cccc(Cl)c2Cl)cc1,184% (active)
14,O=C(Nc1ccccc1N1CCN(C(=O)c2ccccc2)CC1)c1ccco1,100%
15,COc1ccc(S(=O)(=O)N2CCOCC2)cc1C(=O)NC1CCCCC1,103%
16,COc1cc(OC)c(C(=S)N2CCCC2)cc1OC,104%
17,Cn1ccnc1-c1nnn(-c2ccc(F)cc2)n1,95%
18,Cn1nnnc1NCc1ccc(Cl)c(Cl)c1,105%
19,CCOc1ccc(CN2CCN(Cc3c[nH]c4ccccc34)CC2)cc1,99%
20,Cc1ccccc1-c1ccc(Nc2ccc(C(=O)N3CCOCC3)cc2)nn1,79% [inhibitor] (active)
21,CCC(=O)N1CCN(c2ccccc2NC(=O)COc2cccc(C)c2C)CC1,102%
22,O=C(Cc1cccc2ccccc12)Nc1ccc2oc(-c3ccccc3)nc2c1,129% (active)
23,COc1ccc(N2CCN(C(=O)c3cccs3)CC2)cc1,97%
24,C=C(C)CNC(=O)c1ccc(OC2CCN(C(=O)COC)CC2)cc1,105%

row,SMILES,binding response (% of control)
1,COc1ccc(C(=O)CSc2nnc(COc3ccccc3)n2Cc2ccco2)cc1,102%
2,O=C(NCCC1=CCCCC1)c1ccc(Cl)c([N+](=O)[O-])c1,153% (active)
3,COc1ccc(CCN(C)C(=O)C23CC4CC(CC(Cl)(C4)C2)C3)cc1OC,102%
4,CCOc1ccc(Nc2nc(Cl)nc(N3CCN(c4ccc(OC)cc4)CC3)n2)cc1,103%
5,Cc1csc(NC(=O)CSc2nnc(-c3cccnc3)o2)n1,99%
6,O=C(O)c1ccc2c(=O)n3c(nc2c1)/C(=C/c1ccc(OC(F)F)cc1OC(F)F)CC3,103%
7,CN1C(=O)/C(=C\c2ccc(-c3ccccc3)o2)SC1=S,46% [inhibitor] (active)
8,FC(F)Oc1ccc(NC(=S)NCc2ccco2)cc1Cl,99%
9,CCOC(=O)CSc1nnc(NC(=O)C2CC(=O)N(c3ccc(F)cc3)C2)s1 (stereo not drawn),102%
10,O=c1[nH]snc1-c1c(Cl)cccc1Cl,105%
11,Cc1cc(=O)oc2cc(OCC(=O)N3CCN(c4ccc(F)cc4)CC3)c(Cl)cc12,101%
12,COc1cc(-c2nnc(Cn3cc(C(F)(F)F)ccc3=O)o2)cc(OC)c1OC,2% [inhibitor] (active)
13,CCOc1ccc(NC(=O)C2CCN(C(=O)N3CCOc4ccccc43)CC2)cc1,103%
14,Cc1ccc2c(C)c(C(=O)N3CCN(c4ccncc4)CC3)oc2c1C,106%
15,CC(=O)Nc1ccc(Oc2ccc3c(c2)C(=O)NC3=O)cc1,105%
16,O=C(Nc1ccn(Cc2ccccc2)n1)c1cccc(F)c1,135% (active)
17,CCOc1ccc(C(=O)Nc2cc(OC)ccc2OC)cc1,97%
18,Cc1ccccc1OCC(=O)Nc1ccc(S(=O)(=O)N2CCOCC2)cc1,95%
19,Cc1ccc(-c2noc(C3CCCN(C(=O)c4cccc(Cl)c4)C3)n2)o1 (stereo not drawn),99%
20,CC(C)c1ccc(C(=O)NCCCc2ccccc2)cc1,2% [inhibitor] (active)
21,CC/S(CC1CC1(Cl)Cl)=N\S(=O)(=O)c1ccc(C)cc1 (stereo not drawn),96%
22,Cc1nc2nc3c(cn2n1)C(=O)CC(c1ccccc1)C3 (stereo not drawn),95%
23,CCOC(=O)/C(C#N)=C/c1ccc(OCC(=O)Nc2ccccc2)c(OC)c1,27% [inhibitor] (active)
24,CCn1cc(/C=C(\NC(=O)c2ccc(C)cc2)C(=O)NCCN2CCOCC2)c2ccccc21,102%

row,SMILES,binding response (% of control)
1,Cc1no[n+]([O-])c1COc1ccccc1/C=C1\NC(=S)NC1=O,126% (active)
2,CC(C)(C)c1nnc(NC(=O)C2c3ccccc3Oc3ccccc32)s1,45% [inhibitor] (active)
3,O=c1c2ccccc2c(-c2ccccc2)nn1Cc1ccccc1,134% (active)
4,O=C(c1cnn(-c2ccc(Cl)cc2)c1)c1ccccc1O,129% (active)
5,COc1ccc(NC(=O)NNC(=O)COc2cc(C)c(Cl)c(C)c2)c(OC)c1,105%
6,Cc1nc2ccc(S(=O)(=O)NC(C(=O)N3CCCCCC3)C(C)C)cc2s1 (stereo not drawn),105%
7,CCOC(=O)c1ccc(NC(=S)Nc2cc(C)cc(C)n2)cc1,77%
8,O=C1CC(N2CCN(c3ccc(F)cc3)CC2)C(=O)N1c1ccccc1 (stereo not drawn),100%
9,Nc1nc(SCc2cccc(Br)c2)n[nH]1,105%
10,CC1CCC2(CC1)NC(=O)N(CC(=O)c1ccc3c(c1)OCO3)C2=O (stereo not drawn),99%
11,CCOC(=O)CNC(=O)CSc1ncccc1-c1nc2ccccc2[nH]1,108%
12,CCc1ccnc(NC(=O)Nc2ccc(OCc3ccccc3)cc2)c1,104%
13,COc1ccc(NC(=O)N2CCCC(C(=O)Nc3ccccc3OC)C2)cc1 (stereo not drawn),100%
14,CCOC(=O)c1ccc(Nc2cc3ccccc3c(=O)[nH]2)cc1,100%
15,Cn1c(=O)c2c(nc(N/N=C/c3cccs3)n2Cc2ccc(Br)cc2)n(C)c1=O,131% (active)
16,COc1ccc(OCCC(=O)c2ccc(OC)cc2)cc1,102%
17,N#C/C(=C/c1ccc(N2CCOCC2)o1)C(=O)N1CCOCC1,94%
18,COc1ccc(CCNC(=O)CSCc2ccc(Br)cc2)cc1OC,104%
19,CCC(=C/c1sc2ccc3ccccc3c2[n+]1C)/C=C1\Sc2ccc3ccccc3c2N1C,23% [inhibitor] (active)
20,CCCCc1ccc(NC(=S)NCCCN2CCOCC2)cc1,93%
21,CCOc1ccc(NC(=O)Nc2cc(C)on2)cc1,102%
